A short description of assay [1]: antimalarial activity against Dd2 strain (AID 2302;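 active means growth inhibition above 50% at the single 2 µM test dose, taken to imply half-maximal potency below 2 µM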;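 further: 0% = DMSO untreated growth and 100% = chloroquine plus artemisinin killed control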). As to conditions: P. falciparum Dd2 in RBCs, LDH growth readout, 72 h; at 2 µM; hits give high values.
The nature of assay [2]: human hepatoma cell viability loss – ATP luminescence, cytotoxicity control for P. falciparum antimalarial project, primary screen (AID 2303;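 active means inhibition above 50%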;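 further: 0% = DMSO wells and 100% = digitonin-killed cells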). The following applies: HepG2 viability, 24-48 h, at 10 µM, hits give high values.
Assay [3] addresses L-lactate dehydrogenase (Plasmodium falciparum (isolate CDC / Honduras)) (UniProt Q27743). Description: PfLDH activity inhibition – cell lysate, 3D7 strain, counter-screen for P. falciparum growth inhibition project (AID 2304).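 Further: 0% = vehicle and 100% = reference inhibitor.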 As to conditions: P. falciparum 3D7 crude extract, LDH APAD/NBT absorbance; at 2 µM; hits give high values.
Assay [4] can be described thus: inhibition of 3D7 malaria parasite growth – strain 3D7 (AID 2306).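 Further: 0% = DMSO wells and 100% = chloroquine plus artemisinin control wells.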 As to conditions: P. falciparum 3D7 erythrocytic growth, LDH absorbance, 72 h; at 2 µM; hits give high values.
Assay [5] addresses Calcium-dependent protein kinase 1 (Plasmodium falciparum (isolate 3D7)) (UniProt P62344). Description: PfCDPK1 kinase inhibitors, biochemical, TCAMS library (AID 1159585; cut-off not given, nearly all actives have IC50 up to about 0.98 µM;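 further: inhibitors leave more ATP so luminescence rises with inhibition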). The following applies: recombinant PfCDPK1, Kinase-Glo ATP depletion luminescence. (Kinase-Glo measures the ATP left after a reaction by luminescence.)
The target of assay [6] is Plasmodium falciparum protein kinase 6 (PK6, PF3D7_1337100) (UniProt Q8IDW1). In words: PfPK6 kinase inhibitors, biochemical, TCAMS library (AID 1159586). The following applies: recombinant PfPK6, Kinase-Glo ATP depletion luminescence.
Assay [7] has as its target Protein kinase 7 (PK7), Plasmodium falciparum 3D7 (PF3D7_0213400) (UniProt Q7YTF7). In words: inhibition of Plasmodium PK7 catalytic activity – biochemical, TCAMS antimalarial set, Kinase-Glo luminescence (AID 1159587). The following applies: recombinant PfPK7, Kinase-Glo ATP depletion luminescence.
For assay [8], the target named is Calcium-dependent protein kinase 4 (Plasmodium falciparum (isolate 3D7)) (UniProt Q8IBS5). In words: PfCDPK4 kinase inhibitors, biochemical, TCAMS library (AID 1159588; cut-off not given, nearly all actives have IC50 up to about 0.91 µM). As to conditions: recombinant PfCDPK4, Kinase-Glo ATP depletion luminescence.

Unmarked numbers belong to inactive results. For some of these results: Measured potencies and affinities stand elsewhere. Calls of active or inactive are those of the source. Unless noted, how the calls were made is not given here.

Plasmodium falciparum protein kinase 6 (PK6, PF3D7_1337100), sequence (Q8IDW1 1-305): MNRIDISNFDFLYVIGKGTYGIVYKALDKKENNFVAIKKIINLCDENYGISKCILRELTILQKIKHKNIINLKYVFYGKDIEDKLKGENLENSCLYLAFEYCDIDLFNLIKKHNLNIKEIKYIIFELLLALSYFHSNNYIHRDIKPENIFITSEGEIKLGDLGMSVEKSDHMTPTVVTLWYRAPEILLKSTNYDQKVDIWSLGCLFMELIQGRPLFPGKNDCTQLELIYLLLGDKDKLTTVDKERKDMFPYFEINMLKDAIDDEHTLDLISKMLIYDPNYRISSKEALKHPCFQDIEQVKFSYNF
Protein kinase 7 (PK7), Plasmodium falciparum 3D7 (PF3D7_0213400), sequence (Q7YTF7 1-343): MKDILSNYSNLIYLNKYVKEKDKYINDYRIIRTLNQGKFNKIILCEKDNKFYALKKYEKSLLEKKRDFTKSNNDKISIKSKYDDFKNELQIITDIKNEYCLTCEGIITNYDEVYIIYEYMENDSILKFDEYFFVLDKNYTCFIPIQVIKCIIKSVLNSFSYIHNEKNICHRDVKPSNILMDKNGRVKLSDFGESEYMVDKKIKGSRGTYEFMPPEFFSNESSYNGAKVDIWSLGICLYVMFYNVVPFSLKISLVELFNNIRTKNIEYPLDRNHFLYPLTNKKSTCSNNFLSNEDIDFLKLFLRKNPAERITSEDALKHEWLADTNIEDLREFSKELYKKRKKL
Calcium-dependent protein kinase 4 (Plasmodium falciparum (isolate 3D7)), sequence (Q8IBS5 whole entry, looked up): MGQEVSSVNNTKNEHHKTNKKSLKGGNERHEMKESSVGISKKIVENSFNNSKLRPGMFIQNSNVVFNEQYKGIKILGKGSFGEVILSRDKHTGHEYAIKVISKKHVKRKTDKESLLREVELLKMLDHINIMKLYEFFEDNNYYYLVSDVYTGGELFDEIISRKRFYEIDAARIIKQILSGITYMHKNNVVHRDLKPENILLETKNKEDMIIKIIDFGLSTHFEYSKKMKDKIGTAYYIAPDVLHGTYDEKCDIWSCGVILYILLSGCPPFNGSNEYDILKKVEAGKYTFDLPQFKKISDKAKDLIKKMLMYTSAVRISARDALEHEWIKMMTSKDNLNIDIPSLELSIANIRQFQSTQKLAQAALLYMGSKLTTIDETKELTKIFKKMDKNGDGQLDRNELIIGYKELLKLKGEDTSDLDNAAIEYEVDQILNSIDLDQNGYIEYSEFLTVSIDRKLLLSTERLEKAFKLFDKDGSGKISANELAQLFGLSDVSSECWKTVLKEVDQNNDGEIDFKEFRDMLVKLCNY
L-lactate dehydrogenase (Plasmodium falciparum (isolate CDC / Honduras)), sequence (Q27743 whole entry, looked up): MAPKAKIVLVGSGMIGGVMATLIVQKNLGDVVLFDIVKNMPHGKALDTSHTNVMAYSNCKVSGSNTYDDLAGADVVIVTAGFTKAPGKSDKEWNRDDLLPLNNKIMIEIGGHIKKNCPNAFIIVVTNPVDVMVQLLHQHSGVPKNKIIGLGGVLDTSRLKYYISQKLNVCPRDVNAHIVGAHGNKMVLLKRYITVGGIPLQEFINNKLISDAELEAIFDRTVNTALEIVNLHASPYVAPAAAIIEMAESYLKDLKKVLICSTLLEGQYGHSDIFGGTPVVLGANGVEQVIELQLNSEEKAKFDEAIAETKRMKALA
Calcium-dependent protein kinase 1 (Plasmodium falciparum (isolate 3D7)), sequence (P62344 whole entry, looked up): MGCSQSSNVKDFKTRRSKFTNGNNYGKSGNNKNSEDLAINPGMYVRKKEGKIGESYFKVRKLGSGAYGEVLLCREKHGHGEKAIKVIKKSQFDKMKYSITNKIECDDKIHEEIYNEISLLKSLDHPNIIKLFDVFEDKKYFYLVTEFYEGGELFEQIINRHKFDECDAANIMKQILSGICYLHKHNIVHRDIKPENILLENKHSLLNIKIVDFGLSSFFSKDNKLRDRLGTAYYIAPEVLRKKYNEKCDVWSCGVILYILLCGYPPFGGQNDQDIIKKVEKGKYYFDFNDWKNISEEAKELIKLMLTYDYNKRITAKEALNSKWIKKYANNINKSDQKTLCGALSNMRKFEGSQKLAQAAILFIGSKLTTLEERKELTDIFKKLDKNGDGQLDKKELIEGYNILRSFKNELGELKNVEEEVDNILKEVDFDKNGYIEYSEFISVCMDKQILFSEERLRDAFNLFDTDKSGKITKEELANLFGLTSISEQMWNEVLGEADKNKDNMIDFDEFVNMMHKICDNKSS

Broadly, the inhibition is the relative decrease from the control value, in per cent. Regarding `O=C(Nc1cccc(C(F)(F)F)c1)c1cccc(S(=O)(=O)NC2CCN(CC3CCCCC3)C2)c1` (stereo not given), the results for the growth inhibition in assay [1] and in assay [4] were 45% and 101% (active), respectively. Moreover, the inhibition in assay [2] is 37%; in assay [3] it was -1%. The result in assay [5], in assay [6], in assay [7] and in assay [8] was inactive.

`N#Cc1ccc2c(c1)CCN(CCC1CCC(NC(=O)/C=C/c3cc(Br)cs3)CC1)CC2` (stereo not given): the values for the growth inhibition in assay [1] and in assay [4] were 1% and 93% (active), respectively. The inhibition in assay [2] was 3%; in assay [3] it was 5%. Moreover, the result in assay [5], in assay [6], in assay [7] and in assay [8] was inactive.

In the case of `COc1cc2nc(N3CCC(CNC(=O)c4ccc(-c5ccc(C(=O)N(C)C)cc5)c(OCCO)c4)CC3)nc(N)c2cc1OC`, the growth inhibition in assay [1] was 18%; in assay [4] it was 96% (active). The inhibition in assay [2] was 10%; in assay [3], -3%. The outcome in assay [5], in assay [6], in assay [7] and in assay [8] was inactive.

`O=C(Nc1ccc(N2CCN(Cc3cccc(F)c3)CC2)cc1)c1cccs1`: the growth inhibition in assay [1] was 92% (active); in assay [4], 95% (active). Also, the inhibition in assay [2] was -5%; in assay [3], -1%. Moreover, the result in assay [5], in assay [6], in assay [7] and in assay [8] was inactive.

Consider `COc1ccc(CNc2cc(C)nc3sc4c(c23)CCC2(C4)OCCO2)cc1`, for which the growth inhibition was 2% in assay [1] and 96% (active) in assay [4]. Besides, the inhibition was 4% in assay [2] and -7% in assay [3]. The outcome in assay [5], in assay [6], in assay [7] and in assay [8] was inactive.

As to `NCCCNc1ccc(-c2ccc(NC(=O)Nc3cc(C(F)(F)F)ccc3F)cc2)cn1`, the values for the growth inhibition in assay [1] and in assay [4] were 66% (active) and 100% (active), respectively. Moreover, the inhibition in assay [2] is -3%; in assay [3] it was 3%. Besides, the result in assay [5], in assay [6], in assay [7] and in assay [8] was inactive.

Regarding `Cc1cccc2sc(N(CCCn3ccnc3)C(=O)C=Cc3cccs3)nc12`, the figures for the growth inhibition in assay [1] and in assay [4] were 9% and 91% (active), respectively. The inhibition is -6% in assay [2] and 2% in assay [3]. The outcome in assay [5], in assay [6], in assay [7] and in assay [8] was inactive.

For the molecule `CCOc1ccc(C2CCN(CCCCNC(=O)c3ccc(NC(=O)c4ccc(Cl)cc4)cc3)CC2)c(OCC)c1`, the values for the growth inhibition in assay [1] and in assay [4] were 95% (active) and 101% (active), respectively. The inhibition in assay [2] is 14%; in assay [3] it was 0%. Besides, the outcome in assay [5], in assay [6], in assay [7] and in assay [8] was inactive.

`CCc1ccc(CN2CCC(CNC(=O)c3cc(-c4ccccc4Cl)cs3)C2)cc1` (stereo not given): the growth inhibition in assay [1] is 0%; in assay [4], 98% (active). In addition, the inhibition in assay [2] was 14%; in assay [3], -2%. Also, the result in assay [5], in assay [6], in assay [7] and in assay [8] was inactive.

As to `Cc1ccccc1C1CCN(C2CCC(NC(=O)/C=C/c3cc(F)cc(F)c3)CC2)CC1` (stereo not given), the growth inhibition in assay [1] is 33%; in assay [4], 99% (active). The inhibition in assay [2] is 53% (active); in assay [3], 3%. In addition, the outcome in assay [5], in assay [6], in assay [7] and in assay [8] was inactive.

On to `CN(C)CCNC(=O)[C@H](Cc1ccccc1)NC(=O)c1ccc(O)c(-c2ccc(Cl)c(Cl)c2)c1`, for which the growth inhibition in assay [1] was 0%; in assay [4] it was 98% (active). The inhibition was -1% in assay [2] and -6% in assay [3]. For the same molecule, the result in assay [5], in assay [6], in assay [7] and in assay [8] was inactive.

`O=C(COc1ccccc1Cl)N1CCc2cc3nccc(N4CCN5CCC[C@H]5C4)c3cc21`: the growth inhibition in assay [1] is 99% (active); in assay [4], 91% (active). The inhibition in assay [2] was 4%; in assay [3] it was -1%. The outcome in assay [5], in assay [6], in assay [7] and in assay [8] was inactive.

Regarding `c1cncc(CCNCc2cccc(-c3csc(-c4nc5ccccc5[nH]4)c3)c2)c1`, the growth inhibition in assay [1] was 98% (active); in assay [4] it was 100% (active). In addition, the inhibition in assay [2] was 26%; in assay [3], -1%. For the same molecule, the outcome in assay [5], in assay [6], in assay [7] and in assay [8] was inactive.

Turning to `Cc1cccc2[nH]c(-c3cccc(-c4cccc(CNCc5cccc(N)c5)c4)c3)nc12`, the growth inhibition in assay [1] was 73% (active); in assay [4], 101% (active). Also, the inhibition in assay [2] was 14%; in assay [3], 1%. For the same molecule, the outcome in assay [5], in assay [6], in assay [7] and in assay [8] was inactive.

With `N#Cc1ccc2[nH]cc(CN3CCC4(CC3)CN(CCNCc3ccccc3)C(=O)CO4)c2c1`, the growth inhibition in assay [1] was -2%; in assay [4] it was 98% (active). In addition, the inhibition in assay [2] was -3%; in assay [3], 1%. Besides, the outcome in assay [5], in assay [6], in assay [7] and in assay [8] was inactive.

Take `CCCCCCNC(=O)C1Cc2c([nH]c3cc(Cl)ccc23)C2(CCN(Cc3ccccc3)CC2)N1` (stereo not given): the growth inhibition in assay [1] is 56% (active); in assay [4], 90% (active). Also, the inhibition was 21% in assay [2] and 2% in assay [3]. Besides, the result in assay [5], in assay [6], in assay [7] and in assay [8] was inactive.

Turning to `COc1ccc(/C=C/c2ccc(-c3c(C)[nH]c(C)c(Cl)c3=O)cc2)cc1OC`, the results for the growth inhibition in assay [1] and in assay [4] were 96% (active) and 97% (active), respectively. Also, the figures for the inhibition in assay [2] and in assay [3] were 12% and -8%, respectively. Besides, the outcome in assay [5], in assay [6], in assay [7] and in assay [8] was inactive.

Turning to `OC(CNCc1ccccc1OCc1ccccc1)c1cccc(Cl)c1` (stereo not given), the growth inhibition in assay [1] and in assay [4] was 100% (active) each time. Moreover, the inhibition in assay [2] was -6%; in assay [3], 7%. Also, the outcome in assay [5], in assay [6], in assay [7] and in assay [8] was inactive.

Take `Cc1nc(-c2ccc(-c3ccc(C(=O)Nc4ccc(Cl)c(N5CCN(C)CC5)c4)cc3)c(C)c2)no1`: the growth inhibition in assay [1] is 47%; in assay [4], 101% (active). Also, the inhibition in assay [2] was 23%; in assay [3], 4%. In addition, the outcome in assay [5], in assay [6], in assay [7] and in assay [8] was inactive.

As to `Cc1cccc2c(/C=C/C(=O)NC3CCC(CCN4CCc5ccc(C#N)cc5CC4)CC3)c[nH]c12` (stereo not given), the growth inhibition in assay [1] was 49%; in assay [4], 91% (active). In addition, the inhibition in assay [2] was 18%; in assay [3], -1%. The outcome in assay [5], in assay [6], in assay [7] and in assay [8] was inactive.

For the origin of these results see PubChem BioAssay.
